This note sets out measurements from ChEMBL document CHEMBL1157539, “Thousands of chemical starting points for antimalarial lead identification” (Nature, 2010).

Common to all, as to format: functional
For assay [1], the system named is Plasmodium falciparum. Nature of the assay: GSK_TCMDC: Inhibition of Plasmodium falciparum 3D7 in whole red blood cells, using parasite LDH activity as an index of growth. Test compounds present at 2uM.
The test system of assay [2] is Plasmodium falciparum. The experiment in a line: GSK_TCMDC: Inhibition of Plasmodium falciparum Dd2 in whole red blood cells, using parasite LDH activity as an index of growth. Test compounds present at 2uM.
The test system of another assay is HepG2. Nature of the assay: GSK_TCMDC: Percent inhibition of human HepG2 cell line. Test compounds present at 10uM.

Consider `CCC(C)c1ccc(O)c(NC(=O)c2cncc(Br)c2)c1` (stereo not drawn), for which the Inhibition in the assay on Plasmodium falciparum [1] came out at 100%; in the assay with Plasmodium falciparum [2] it was 16%; in the assay on HepG2, 0%.

Turning to `O=[N+]([O-])c1ccc(N/C(=N\c2ccccc2Br)NC2CCCc3ccccc32)c(O)c1` (stereo not drawn), the Inhibition in the assay on Plasmodium falciparum [1] worked out at 98%; with Plasmodium falciparum [2], 89%; in the assay with HepG2, 0%.

In the case of `O=S(=O)(Nc1cccc(CCN2CCC(N3CCCCC3)CC2)c1)c1cccc2cccnc12`, the Inhibition with Plasmodium falciparum [1] was determined as 98%; in the assay with Plasmodium falciparum [2], 17%; in the assay with HepG2 it was 0%.

On to `COc1cc2nc(Nc3ccc4c(ccn4Cc4ccccc4)c3)nc(Nc3ccc4c(ccn4Cc4ccccc4)c3)c2cc1OC`, for which the values for the Inhibition in the assay with Plasmodium falciparum [1], in the assay with Plasmodium falciparum [2] and with HepG2 were 89%, 80% and 0%, respectively.

Consider `CN(C)Cc1c(O)ccc2[nH]c(-c3ccc(F)cc3F)nc12`, for which the values for the Inhibition in the assay with Plasmodium falciparum [1], in the assay with Plasmodium falciparum [2] and with HepG2 were 99%, 17% and 4%, respectively.

On to `CN(C)c1ccc(-c2ccc(C(=O)NC3CCN(Cc4ccc(C(C)(C)C)cc4)CC3)s2)cc1.O=C(O)C(F)(F)F`, for which the figures for the Inhibition in the assay on Plasmodium falciparum [1], with Plasmodium falciparum [2] and in the assay on HepG2 were 95%, 59% and 35%, respectively.

For the compound `I.N=C(N)NCC=C(c1ccccc1)c1ccccc1`, the results for the Inhibition in the assay with Plasmodium falciparum [1], with Plasmodium falciparum [2] and with HepG2 were 94%, 83% and 9%, respectively.

With `O=C(Nc1cccc(CN2CCCN(CC3CCCCC3)CC2)c1)c1ccc(Cl)c(Cl)c1.O=C(O)C(F)(F)F`, the values for the Inhibition with Plasmodium falciparum [1], in the assay with Plasmodium falciparum [2] and in the assay on HepG2 were 91%, 15% and 39%, respectively.

Turning to `COc1ccc(Nc2cc(C)nc(Nc3ccc(NC(C)=O)cc3)n2)cc1`, the Inhibition came out at 98% in the assay on Plasmodium falciparum [1], 31% in the assay with Plasmodium falciparum [2] and 16% in the assay on HepG2.

As to `CCc1ccc2c(c1O)CCN(C)C2Cc1ccccc1Cl.Cl` (stereo not drawn), the Inhibition in the assay with Plasmodium falciparum [1] was 99%; in the assay with Plasmodium falciparum [2], 99%; in the assay with HepG2 it was 13%.

For the compound `FC(F)(F)c1ccc2[nH]c(-c3ccc(-c4ccc(CN5CCN(c6cnccn6)CC5)cc4)cc3)nc2c1.O=C(O)C(F)(F)F`, the Inhibition with Plasmodium falciparum [1] worked out at 99%; in the assay on Plasmodium falciparum [2] it was 50%; in the assay on HepG2, 21%.

With `Cc1ccccc1C1CCN(C2CCC(NC(=O)/C=C/c3cccc(Cl)c3F)CC2)CC1` (stereo not drawn), the Inhibition in the assay on Plasmodium falciparum [1] is given as 100%; with Plasmodium falciparum [2], 37%; in the assay with HepG2 it was 87%.

On to `COc1ccc(CN2CCC(CNCC(c3ccccc3)c3ccccc3)CC2)cc1.O=C(O)C(F)(F)F`, for which the Inhibition came to 100% in the assay on Plasmodium falciparum [1], 95% in the assay on Plasmodium falciparum [2] and 84% in the assay on HepG2.

With `CN(C)CCCn1cncc1-c1ccc2ncnc(Nc3ccc4c(cnn4Cc4ccccc4)c3)c2c1`, the values for the Inhibition in the assay on Plasmodium falciparum [1], in the assay with Plasmodium falciparum [2] and in the assay on HepG2 were 100%, 77% and 17%, respectively.

Take `CC(C)C(=O)ONC1=NC(C)(C)N(OCCCOc2cc(Cl)c(Cl)cc2Cl)C(NOC(=O)C(C)C)=N1`: the Inhibition in the assay on Plasmodium falciparum [1] is on record as 92%; in the assay with Plasmodium falciparum [2], 93%; in the assay with HepG2, 64%.

Take `CN(CCCCCN1CCC(NC(=O)Nc2ccc(C(F)(F)F)cc2)C1)C(=O)/C=C/c1ccc(Cl)c(Cl)c1` (stereo not drawn): the Inhibition worked out at 100% with Plasmodium falciparum [1], 11% in the assay with Plasmodium falciparum [2] and 28% in the assay on HepG2.

In the case of `Cc1cc(N2CCOCC2)nc(Nc2ccc(NC(=O)c3cccc4ccccc34)cc2)n1`, the Inhibition in the assay on Plasmodium falciparum [1] worked out at 95%; in the assay on Plasmodium falciparum [2] it was 11%; in the assay on HepG2, 44%.

As for `CN1CCN(c2ccc3[nH]c(-c4ccc(Cc5cc(Cl)ccc5OCc5ccccc5)o4)nc3c2)CC1.Cl`, the results for the Inhibition with Plasmodium falciparum [1], in the assay on Plasmodium falciparum [2] and in the assay with HepG2 were 100%, 79% and 27%, respectively.

On to `O=C(O)C(F)(F)F.c1cc(CN2CCN(CCN3CCOCC3)CC2)cc(-c2csc(-c3nc4ccccc4[nH]3)c2)c1`, for which the Inhibition worked out at 100% in the assay on Plasmodium falciparum [1], 99% in the assay with Plasmodium falciparum [2] and 27% with HepG2.

In the case of `O=C(Cc1n[nH]c(=O)c2ccccc12)Nc1cccc(C(=O)Nc2cccc(C(F)(F)F)c2)c1`, the Inhibition in the assay with Plasmodium falciparum [1] was found to be 97%; with Plasmodium falciparum [2], 90%; with HepG2, 0%.

Take `CN(C)C(S)=NN=Cc1cccc(O)c1O`: the results for the Inhibition in the assay on Plasmodium falciparum [1], in the assay with Plasmodium falciparum [2] and in the assay with HepG2 were 91%, 55% and 11%, respectively.

In the case of `Br.CC1(C)NC(N)=NC(=N)N1OCCNCc1ccc(Cl)cc1`, the Inhibition in the assay on Plasmodium falciparum [1] amounted to 95%; in the assay with Plasmodium falciparum [2], 0%; with HepG2, 5%.

`FC(F)(F)c1ccc(CNC2CCN(CC3CCCCC3)CC2)cc1.O=C(O)C(F)(F)F`: the Inhibition in the assay with Plasmodium falciparum [1] is reported as 87%; in the assay with Plasmodium falciparum [2], 5%; with HepG2, 4%.

Consider `Nc1nc(N)c2c(Oc3cccnc3)cccc2n1`, for which the Inhibition is given as 93% in the assay on Plasmodium falciparum [1], 0% with Plasmodium falciparum [2] and 65% with HepG2.

With `O=C(NCC(CCCN1CCC(c2c[nH]c3ccccc23)CC1)c1ccccc1)Nc1ccc(Cl)c(Cl)c1` (stereo not drawn), the Inhibition is listed as 100% in the assay on Plasmodium falciparum [1], 64% in the assay on Plasmodium falciparum [2] and 38% with HepG2.

As for `COc1ccc2nccc([C@@H](O)CN3CCC(NCc4cc5cc(C)ccc5s4)CC3)c2c1.O=C(O)C(=O)O`, the results for the Inhibition in the assay with Plasmodium falciparum [1], in the assay with Plasmodium falciparum [2] and in the assay on HepG2 were 92%, 74% and 13%, respectively.

In the case of `Cc1ccc(S(=O)(=O)n2nccc2-c2c(-c3ccc(Cl)cc3)noc2C)cc1`, the Inhibition is recorded as 97% in the assay on Plasmodium falciparum [1], 97% in the assay with Plasmodium falciparum [2] and 0% in the assay with HepG2.

Regarding `O=C(C=Cc1ccc(Cl)c(Cl)c1)NCCCCCN1CCCC(CCCNC(=O)c2ccc3c(c2)OCO3)C1` (stereo not drawn), the Inhibition in the assay on Plasmodium falciparum [1] came out at 95%; with Plasmodium falciparum [2], 4%; in the assay on HepG2 it was 30%.

On to `CN1CCc2ccc(NC(=O)Nc3cccc(C(=O)c4ccccc4)c3)cc2C1`, for which the Inhibition was 83% with Plasmodium falciparum [1], 16% with Plasmodium falciparum [2] and 11% in the assay on HepG2.

With `O=C(O)C(F)(F)F.O=S(=O)(NCCN1CCCC1)c1ccc(-c2cccc(CNCCc3cccs3)c2)s1`, the Inhibition with Plasmodium falciparum [1] is listed as 99%; in the assay with Plasmodium falciparum [2], 44%; in the assay with HepG2, 39%.

`COc1ccc2ncc(Cl)c(CCN3C[C@H](CNCc4ccc5c(n4)NC(=O)CS5)[C@H](O)C3)c2n1.Cl`: the Inhibition with Plasmodium falciparum [1] is listed as 94%; with Plasmodium falciparum [2], 16%; in the assay on HepG2 it was 2%.

In general, Inhibition refers to the percentage by which the read-out fell short of the control. A higher Inhibition goes with a response far below the control.
